# Screening data (PubChem BioAssay)
# Cav32 inh: Cav3.2 calcium influx blockers – cell-based, Fluo-4 calcium fluorescence, FDSS, MLSMR library, primary screen | Voltage-dependent T-type calcium channel subunit alpha-1H (Homo sapiens), O95180 | Cav3.2-expressing cells; hits give low values | B-score at 10 µM | 100,000 tested, 4% active;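 active = single-dose well whose peak fluorescence ratio is a statistical outlier from its plate by either plate-standardised score or position-corrected B-score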
# Pyk2 oligo antag: antagonists of Pyk2 self-association, primary screen, Q293 cells, FERM NanoBiT luminescence, HTS; Protein-tyrosine kinase 2-beta (Homo sapiens), Q14289; hits give low values; z-score (the deposit names both 25 µM and 10 µM); 99,000 tested, 0.83% active; AID 1347419, 2020;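 active = Z-score of -3 or lower, scaled per plate to the spread of control and sample wells; inactive = z-score above -3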;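 note: negative z-score means lost luminescence so less FERM oligomerization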
# Target sequence (Q14289 whole entry, looked up): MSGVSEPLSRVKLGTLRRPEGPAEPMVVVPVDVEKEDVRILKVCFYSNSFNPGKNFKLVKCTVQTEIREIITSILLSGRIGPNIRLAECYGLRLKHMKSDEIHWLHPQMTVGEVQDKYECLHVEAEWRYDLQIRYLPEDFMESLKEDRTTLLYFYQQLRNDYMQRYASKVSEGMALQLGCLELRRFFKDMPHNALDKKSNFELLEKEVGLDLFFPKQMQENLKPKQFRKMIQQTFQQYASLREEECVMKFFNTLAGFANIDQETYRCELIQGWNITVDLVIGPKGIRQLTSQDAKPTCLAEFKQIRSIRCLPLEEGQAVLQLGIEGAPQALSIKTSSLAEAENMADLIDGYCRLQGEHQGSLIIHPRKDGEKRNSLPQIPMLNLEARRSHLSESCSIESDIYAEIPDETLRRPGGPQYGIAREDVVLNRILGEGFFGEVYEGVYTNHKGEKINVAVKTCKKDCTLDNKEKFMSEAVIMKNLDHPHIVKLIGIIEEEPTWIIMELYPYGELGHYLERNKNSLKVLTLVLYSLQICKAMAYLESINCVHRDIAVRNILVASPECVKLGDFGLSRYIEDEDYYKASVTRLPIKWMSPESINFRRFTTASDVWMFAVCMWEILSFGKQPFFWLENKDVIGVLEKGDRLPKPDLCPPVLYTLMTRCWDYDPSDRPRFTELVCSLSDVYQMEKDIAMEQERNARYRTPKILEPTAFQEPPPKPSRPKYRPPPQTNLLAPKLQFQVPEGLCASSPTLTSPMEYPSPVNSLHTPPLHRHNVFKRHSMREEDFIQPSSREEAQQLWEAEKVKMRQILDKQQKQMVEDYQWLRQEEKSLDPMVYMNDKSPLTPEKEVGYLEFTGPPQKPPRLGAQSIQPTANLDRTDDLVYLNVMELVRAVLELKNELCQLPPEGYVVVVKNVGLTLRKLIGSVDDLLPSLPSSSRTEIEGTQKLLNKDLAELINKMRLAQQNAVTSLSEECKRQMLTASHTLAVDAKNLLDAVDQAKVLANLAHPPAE
# PLK1 kinase inh: human PLK1 kinase inhibitors, primary screen, biochemical, TR-FRET. inhibition, % at 10 µM. 97,000 tested, 0.53% active. AID 619, 2007. Serine/threonine-protein kinase PLK1 (Homo sapiens), P53350. recombinant PLK1 kinase, TR-FRET peptide phosphorylation;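 active = inhibition of 50% or more in the single-concentration screen; inactive = inhibition below 50%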;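 note: 0% = DMSO max control and 100% = H-89 dihydrochloride min control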
# Plk1 PBD FP: Plk1 polo box domain binding inhibitors, primary screen, biochemical, fluorescence polarization | Serine/threonine-protein kinase PLK1 (Homo sapiens), P53350 | Plk1 PBD phosphopeptide binding | inhibition, %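 (tested at about 20 µM)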 | 97,000 tested, 0.13% active; in the data active = inhibition above about 34%, passing the limit was not always enough
# DAT uptake mod: changed hDAT dopamine uptake under cocaine IC80, either direction, primary screen, cocaine antagonist project, cell-based, LLC-PK1 hDAT, [14C]-dopamine uptake, MLSMR; Sodium-dependent dopamine transporter (Homo sapiens), Q01959; LLC-PK1 hDAT cells, [14C]-dopamine uptake with cocaine IC80; actives deviate in either direction; B-score at 10 µM; 110,000 tested, 1.3% active; AID 449768, 2010;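 active = Z score or B-score, a plate-position-corrected score, falls beyond the plate's 99.7% confidence bounds, in either direction; inactive = both scores lie inside the 99.7% bounds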;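 note: scored against the spread of the other compound wells on the same plate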
# SDO1 yeast rescue: growth rescue of sdo1-depleted yeast, primary screen, S. cerevisiae, bone marrow failure model; S. cerevisiae sdo1-depleted JHY4D growth rescue, OD600 30 h; hits give high values; pdr5 snq2 efflux-pump mutant strain; z-score at 10 µM; 140,000 tested, 0.21% active; AID 817, 2007;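 active = z-score above 3 at both the 24 hr and the 30 hr optical density reads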;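 note: z-score against mean and SD of all compound wells on the same plate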
# * marks the source's active call; other numbers are inactive results; · = no result given. In the library only some 4.7% were active in any assay of this set; here they are far more common.
SMILES,Cav32 inh,Pyk2 oligo antag,PLK1 kinase inh,Plk1 PBD FP,DAT uptake mod,SDO1 yeast rescue
CC(=O)Nc1ccc(NC(=O)c2ccccc2N(C)S(C)(=O)=O)cc1,0.535,-0.05,-6.0,8.1,0.215,0.06
CCOC(=O)c1cnc(-n2nc(C)cc2C)nc1Nc1ccccc1OC,0.515,·,-4.2,17.6,0.5,-1.79
Cc1c(Cl)cccc1NC(=O)[C@@H](NC(=O)c1ccccc1Cl)C(C)C,·,·,·,·,·,0.83
CC(C)OC(=O)/C(=C\c1cccc2ccccc12)NC(=O)c1ccccc1,·,·,·,·,·,-0.86
CCNS(=O)(=O)c1ccc(CCC(=O)NCCC2=CCCCC2)cc1,·,·,·,·,·,1.4
O=C(CN1CCN(c2ncc(C(F)(F)F)cc2Cl)CC1)N1CCN(c2ncc(C(F)(F)F)cc2Cl)CC1,-3.16*,1.69,-0.5,-23.3,0.469,-1.34
CC(C)C(=O)N1CCC(CN=Cc2c(O)n(C3CCCCC3)c(=O)n(C3CCCCC3)c2=O)CC1,-10.7*,-2.62,0.8,16.2,3.19*,-0.43
COc1ccc(-n2c(Cc3cccn3C)nnc2SCC(=O)Nc2ccc3c(c2)OCCO3)cc1,-10.1*,·,-18.5,9.7,0.55,-0.26
CC(C)N1C(=O)NC2(c3ccccc3)N(C)C(=O)N(C)C12c1ccccc1 (stereo not given),·,·,·,·,·,1.22
N#CC(c1cccc(C(F)(F)F)c1)(c1ncc(C(F)(F)F)cc1Cl)N1CCOCC1 (stereo not given),-4.26*,1.31,-12.6,17.4,0.746,-0.75
CC(C)Nc1nc(NC(C)C)nc(N(C)C#N)n1,-0.812,0.72,-0.2,25.2,0.493,-0.8
Cc1occc1C(=O)Nc1cccc(C(=O)NCc2ccccc2)c1,-3.8*,0.44,-0.2,-4.1,0.851,-0.52
O=c1[nH]c(=O)n(Cc2ccccc2)c2c1C(C(F)(F)F)(C(F)(F)F)N=C(c1ccco1)N2,2.76,-3.5*,-0.2,16.4,1.37,0.09
CC(=O)N1CCN(c2ccc(OC[C@H]3CO[C@](Cn4ccnc4)(c4ccc(Cl)cc4Cl)O3)cc2)CC1,-0.656,·,·,·,3.83*,-2.06
CSc1sc(C(=O)O)c2c1C(=O)CCC2,0.0901,0.67,-7.4,-12.1,-2.34*,0.8
CCCN(CCC)C(=O)CSc1nc2n[nH]c(C)c2c(=N)n1-c1ccc(OC)cc1,·,-2.48,9.8,4.1,·,-0.37
Cc1cc(-c2nnc3n2N=C(c2ccc(-c4ccccc4)cc2)CS3)n[nH]1,0.551,-3.4*,-11.9,1.0,0.767,-1.69
COC(=O)c1ccc(NC(c2ccc(Cl)cc2)P(=O)(OC)OC)cc1 (stereo not given),·,·,·,·,·,-0.38
COCCNC(=O)NC1(C(F)(F)F)Oc2ccc(Cl)cc2O1 (stereo not given),1.42,0.11,-6.6,-19.9,-2.66,-0.57
CCOC(=O)Cc1csc(NC(=O)CSc2nnnn2-c2ccc(F)cc2)n1,-4.47*,-0.37,-4.4,-7.8,-0.325,0.77
CCOC(=O)C1C(c2ccc(O)c(O)c2)NC(=S)NC1(O)C(F)(F)F (stereo not given),·,·,·,·,·,0.17
CCOc1ccc(NC(=O)c2cccc(OC(=S)N3CCC(C)CC3)c2)cc1,-4.28*,0.1,-9.1,-6.9,·,-1.04
COc1cc(NC(=O)CSc2nc3c(C)ccc(C)c3cc2C)c(C(=O)O)cc1OC,·,·,·,·,·,0.51
CC(C)C(=O)NC(c1ccco1)c1ccc2cccnc2c1O (stereo not given),0.33,0.77,-7.8,11.1,-0.805,1.09
CCN(CC)S(=O)(=O)c1cccc(C(=O)OCC(=O)c2ccc3c(c2)OCCO3)c1,·,·,·,·,·,-1.09
SMILES,Cav32 inh,Pyk2 oligo antag,PLK1 kinase inh,Plk1 PBD FP,DAT uptake mod,SDO1 yeast rescue
Cc1nn(Cc2ccccc2Cl)c2sc(C(=O)NCc3ccc4c(c3)OCO4)cc12,-3.53*,-1.52,-5.6,-13.3,1.19,-0.99
CCc1nc(N2CCN(C(=O)c3ccco3)CC2)c2oc3ccccc3c2n1,-4.12,0.11,-7.7,1.4,2.82*,-1.19
O=C(OCC(=O)N1CCCc2ccccc21)c1cccc(S(=O)(=O)N2CCc3ccccc32)c1,·,·,·,·,·,-0.59
C/C(=N\NC(=O)C1CCCN(S(=O)(=O)c2ccccc2)C1)c1cccnc1 (stereo not given),1.76,-0.71,-8.0,-20.3,2.39*,0.97
CCOC(=O)C1=C(N)Oc2cc(C)oc(=O)c2C1c1cccnc1 (stereo not given),1.03,0.93,-0.1,-7.5,-0.321,0.3
O=C(CN(c1ccc(Cl)c(Cl)c1)S(=O)(=O)c1ccccc1)N1CCc2ccccc2C1,-5.38*,-0.82,-8.9,-1.8,-0.756,-0.55
COc1ccc(-n2c(Cc3cccn3C)nnc2SCC(=O)NC2CCCCC2)cc1,-1.7,·,·,·,0.882,0.02
O=C(CSc1ncc(C(F)(F)F)cc1Cl)N1CCN(S(=O)(=O)c2ccccc2)CC1,-4.06*,-1.08,-6.0,7.7,1.41,-0.88
Cc1ccc(S(=O)(=O)n2nc(OC(=O)c3c(-c4ccccc4Cl)noc3C)cc2N)cc1,-7.37*,0.17,-9.9,8.7,1.29,1.06
CCCN(CCC)C(=O)CSc1nc2n[nH]c(C)c2c(=N)n1-c1ccc(OCC)cc1,-6.25*,-2.1,-9.0,1.0,0.0279,-0.92
CS(=O)(=O)c1ccc2nc(N)sc2c1,0.402,0.8,-7.9,38.2,-0.346,1.15
COc1ccc(-n2c(Cc3cccn3C)nnc2SCC(=O)Nc2ccc(C)cc2)cc1,-7.86*,·,·,·,2.35*,-1.88
Cc1ccc(N=Nc2c(=O)[nH]n3c(C)cc(C)nc23)cc1,1.25,-3.81*,-20.9,6.1,-0.48,0.36
C/C(=N\NC(=O)c1ccc(Br)cc1)C1C(=O)c2ccccc2C1=O,-4.16*,-2.7,-13.6,28.2,-1.38,0.06
O=C(NCc1ccco1)c1cc(-c2ccncc2)nc2ccccc12,-5.77*,-0.23,-8.9,3.4,1.54,0.12
CC[C@H](C)C(C(=O)N1CCN(C(=O)OC(C)(C)C)CC1)n1cc(C(CC(C)C)NC(=O)OC(C)(C)C)nn1 (stereo not given in full),0.203,·,·,·,-0.383,·
CC1(C)CC2CC(C)(CN2C(=O)NC(=O)c2ccccc2)C1 (stereo not given),·,0.95,·,·,·,0.15
O=C(Nc1ccccc1C(F)(F)F)N1CCN(c2ccc3nncn3n2)CC1,-1.7,-0.52,·,·,0.0242,2.38
CC(C)(C)NC(=O)C(c1ccco1)N(C(=O)Cn1nnc(-c2ccc(F)cc2)n1)c1ccccc1 (stereo not given),·,·,-16.7,0.7,·,·
O=C(Nc1nc2c(s1)CCCC2)c1cc(-c2ccc3c(c2)OCO3)nc2ccccc12,·,·,·,·,·,-0.56
N#C/C(=C\c1ccc(N2CCOCC2)o1)c1nc2ccccc2[nH]1,-5.84*,1.74,-65.7,-223.1,0.687,-1.94
Cc1ccc(Cn2nnnc2CN2CCC(c3nc4ccc(Cl)cc4[nH]3)CC2)cc1,-5.72*,-1.83,-15.9,-17.3,-0.0676,-2.13
CC(=O)N(Cc1ccc(F)cc1)C1=C(NCCc2ccccc2)C(=O)c2ccccc2C1=O,-2.74,-3.18*,0.1,6.2,-0.0979,-2.03
